Source: ChEMBL document CHEMBL3988442, “University of Dundee, Small-Polar-MMV Screening Library” (2021)
For some assays here: Results with a measured potency or affinity are listed apart.

Key:
Design in all cases: scale not given: direction of the effect not stated beside the values
[1] = target: Protein translocase subunit SecA (Escherichia coli (strain K12)) (UniProt P10408); experiment: Assay to Identify E. coli SecA ATPase Inhibitors; format: functional; conditions: 30 µM
[2] = target: T1, Ubiquitin-activating enzyme e1, putative (Leishmania donovani (strain BPK282A1)) (UniProt E9BSI1); experiment: Leishmania donovani Ubiquitin Activating Enzyme (LdE1); format: functional; conditions: 30 µM
T1 sequence (whole entry): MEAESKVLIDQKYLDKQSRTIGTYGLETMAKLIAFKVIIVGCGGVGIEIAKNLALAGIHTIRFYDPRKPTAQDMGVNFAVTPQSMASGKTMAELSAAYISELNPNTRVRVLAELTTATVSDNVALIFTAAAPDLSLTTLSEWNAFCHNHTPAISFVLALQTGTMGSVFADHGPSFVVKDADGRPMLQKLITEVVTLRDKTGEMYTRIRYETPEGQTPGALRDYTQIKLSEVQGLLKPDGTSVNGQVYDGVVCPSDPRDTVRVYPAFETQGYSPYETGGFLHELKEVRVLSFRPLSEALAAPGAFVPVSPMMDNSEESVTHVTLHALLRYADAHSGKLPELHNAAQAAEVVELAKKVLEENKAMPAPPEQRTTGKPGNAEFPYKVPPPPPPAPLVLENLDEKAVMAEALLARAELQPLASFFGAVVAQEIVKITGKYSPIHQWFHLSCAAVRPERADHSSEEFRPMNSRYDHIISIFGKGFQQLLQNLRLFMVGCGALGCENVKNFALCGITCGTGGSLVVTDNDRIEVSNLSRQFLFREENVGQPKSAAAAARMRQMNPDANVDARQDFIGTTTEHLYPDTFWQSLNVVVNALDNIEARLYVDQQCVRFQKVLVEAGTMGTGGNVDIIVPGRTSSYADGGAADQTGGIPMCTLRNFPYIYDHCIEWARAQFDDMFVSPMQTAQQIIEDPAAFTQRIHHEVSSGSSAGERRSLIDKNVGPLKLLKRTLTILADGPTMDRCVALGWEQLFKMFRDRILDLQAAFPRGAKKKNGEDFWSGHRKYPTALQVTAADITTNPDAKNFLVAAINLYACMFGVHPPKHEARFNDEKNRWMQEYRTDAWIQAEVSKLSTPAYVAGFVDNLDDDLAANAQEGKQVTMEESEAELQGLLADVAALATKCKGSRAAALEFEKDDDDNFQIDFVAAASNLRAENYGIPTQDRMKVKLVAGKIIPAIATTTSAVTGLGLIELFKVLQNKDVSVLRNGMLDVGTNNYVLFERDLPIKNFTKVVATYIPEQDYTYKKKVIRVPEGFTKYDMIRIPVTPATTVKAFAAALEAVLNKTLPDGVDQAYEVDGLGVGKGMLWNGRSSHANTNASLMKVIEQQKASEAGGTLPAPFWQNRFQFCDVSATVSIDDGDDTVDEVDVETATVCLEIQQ

[3] = target: Sialic acid-binding Ig-like lectin 9 (Homo sapiens) (UniProt Q9Y336); experiment: Hs-Siglec9 ALPHAscreen SOP 20170721; conditions: 10 µM
Chain of Sialic acid-binding Ig-like lectin 9 (Homo sapiens) (Q9Y336 whole entry): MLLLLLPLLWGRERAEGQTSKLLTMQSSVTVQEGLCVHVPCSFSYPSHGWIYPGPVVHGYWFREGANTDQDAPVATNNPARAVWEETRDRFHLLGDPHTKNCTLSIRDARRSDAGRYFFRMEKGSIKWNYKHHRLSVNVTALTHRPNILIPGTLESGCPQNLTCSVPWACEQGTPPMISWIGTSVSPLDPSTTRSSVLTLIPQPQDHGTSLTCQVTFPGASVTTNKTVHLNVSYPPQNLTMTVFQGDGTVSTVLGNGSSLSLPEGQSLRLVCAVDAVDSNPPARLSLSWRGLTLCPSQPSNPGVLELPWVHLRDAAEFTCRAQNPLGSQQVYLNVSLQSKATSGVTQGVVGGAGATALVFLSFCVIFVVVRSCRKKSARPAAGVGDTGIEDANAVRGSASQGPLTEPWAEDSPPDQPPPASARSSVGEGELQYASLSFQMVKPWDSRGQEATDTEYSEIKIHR

Trypanosoma cruzi = experiment: Trypanosoma cruzi phosphomannomutase and mannose-1-phosphate guanylyltransferase assay; format: functional; conditions: 10 µM
[4] = target: T2, Arginase-2, mitochondrial (Homo sapiens) (UniProt P78540); experiment: in vitro enzyme assay to detect the production of urea directly proportional to the activity of Arginase II; format: functional; conditions: 33.3 µM; also: in the data most compounds retested in dose-response had high values
T2 sequence (whole entry): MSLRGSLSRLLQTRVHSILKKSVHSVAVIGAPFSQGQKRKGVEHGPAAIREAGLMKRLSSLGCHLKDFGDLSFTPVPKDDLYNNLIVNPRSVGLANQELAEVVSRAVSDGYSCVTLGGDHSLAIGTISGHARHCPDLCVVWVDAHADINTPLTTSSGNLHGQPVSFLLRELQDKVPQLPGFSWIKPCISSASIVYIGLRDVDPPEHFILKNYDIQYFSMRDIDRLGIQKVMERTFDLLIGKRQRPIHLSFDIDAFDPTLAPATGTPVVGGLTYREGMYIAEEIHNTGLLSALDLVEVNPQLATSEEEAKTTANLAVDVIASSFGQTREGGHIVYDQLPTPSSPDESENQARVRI

[5] = target: T3, Proteasome subunit beta (Trypanosoma cruzi) (UniProt O96673); experiment: Trypanosoma cruzi proteasome chymotrypsin-like activity (TcProtChymo) assay.; also: in the data most compounds retested in dose-response had high values; format: functional; conditions: 9.37 µM
T3 sequence (whole entry): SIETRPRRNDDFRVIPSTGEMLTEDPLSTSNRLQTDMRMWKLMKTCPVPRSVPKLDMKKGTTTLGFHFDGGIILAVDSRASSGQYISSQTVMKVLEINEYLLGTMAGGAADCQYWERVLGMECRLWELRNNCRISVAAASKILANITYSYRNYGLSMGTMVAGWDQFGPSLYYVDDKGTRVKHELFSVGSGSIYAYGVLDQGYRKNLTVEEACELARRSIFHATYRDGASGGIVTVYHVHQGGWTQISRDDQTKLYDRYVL

Homo sapiens = species on record: Homo sapiens; experiment: To identify inhibition of the IFN signalling (Jak-Stat) pathway via expression of an eGFP reporter gene under the control of an IFN-stimulated response element (ISRE) containing MxA promoter.; format: functional; conditions: 30 µM
[6] = target: T4, Tyrosyl-tRNA synthetase, putative (Trypanosoma cruzi (strain CL Brener)) (UniProt Q4DSP6); experiment: Trypanosoma cruzi tyrosyl tRNA synthetase (TcYRS) _High Tyrosine SOP; format: functional; conditions: 30 µM; also: in the data most compounds retested in dose-response had high values
T4 sequence (whole entry): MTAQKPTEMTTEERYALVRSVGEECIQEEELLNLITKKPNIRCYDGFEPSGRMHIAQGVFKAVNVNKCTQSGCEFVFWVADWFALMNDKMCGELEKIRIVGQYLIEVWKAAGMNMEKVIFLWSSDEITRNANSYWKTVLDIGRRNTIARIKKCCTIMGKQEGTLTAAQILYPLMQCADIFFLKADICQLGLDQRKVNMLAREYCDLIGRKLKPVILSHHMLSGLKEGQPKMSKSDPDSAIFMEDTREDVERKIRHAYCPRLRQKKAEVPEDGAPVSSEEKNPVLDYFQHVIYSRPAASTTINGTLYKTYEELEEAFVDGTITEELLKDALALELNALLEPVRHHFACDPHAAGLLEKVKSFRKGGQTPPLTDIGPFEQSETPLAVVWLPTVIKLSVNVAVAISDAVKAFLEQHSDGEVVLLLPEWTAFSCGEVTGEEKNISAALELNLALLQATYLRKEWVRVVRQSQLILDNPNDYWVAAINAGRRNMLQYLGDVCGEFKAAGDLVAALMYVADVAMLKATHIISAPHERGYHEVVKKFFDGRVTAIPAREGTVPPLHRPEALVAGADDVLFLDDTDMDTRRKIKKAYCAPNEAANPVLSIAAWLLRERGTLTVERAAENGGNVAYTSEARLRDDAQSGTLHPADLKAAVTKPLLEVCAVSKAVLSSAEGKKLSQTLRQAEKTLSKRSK

[7] = target: T4, Tyrosyl-tRNA synthetase, putative (Trypanosoma cruzi (strain CL Brener)); experiment: Trypanosoma cruzi tyrosyl tRNA synthetase (TcYRS) SOP; format: functional; conditions: 30 µM
[8] = target: Chromo domain-containing protein 1 (Saccharomyces cerevisiae (strain ATCC 204508 / S288c) (Baker's yeast)) (UniProt P32657); experiment: ScCHD-1 Enzyme Inhibition Assay; format: functional; conditions: 30 µM; also: in the data most compounds retested in dose-response had high values
Chain of Chromo domain-containing protein 1 (Saccharomyces cerevisiae (strain ATCC 204508 / S288c) (Baker's yeast)) (P32657 whole entry, the tested form may be a part): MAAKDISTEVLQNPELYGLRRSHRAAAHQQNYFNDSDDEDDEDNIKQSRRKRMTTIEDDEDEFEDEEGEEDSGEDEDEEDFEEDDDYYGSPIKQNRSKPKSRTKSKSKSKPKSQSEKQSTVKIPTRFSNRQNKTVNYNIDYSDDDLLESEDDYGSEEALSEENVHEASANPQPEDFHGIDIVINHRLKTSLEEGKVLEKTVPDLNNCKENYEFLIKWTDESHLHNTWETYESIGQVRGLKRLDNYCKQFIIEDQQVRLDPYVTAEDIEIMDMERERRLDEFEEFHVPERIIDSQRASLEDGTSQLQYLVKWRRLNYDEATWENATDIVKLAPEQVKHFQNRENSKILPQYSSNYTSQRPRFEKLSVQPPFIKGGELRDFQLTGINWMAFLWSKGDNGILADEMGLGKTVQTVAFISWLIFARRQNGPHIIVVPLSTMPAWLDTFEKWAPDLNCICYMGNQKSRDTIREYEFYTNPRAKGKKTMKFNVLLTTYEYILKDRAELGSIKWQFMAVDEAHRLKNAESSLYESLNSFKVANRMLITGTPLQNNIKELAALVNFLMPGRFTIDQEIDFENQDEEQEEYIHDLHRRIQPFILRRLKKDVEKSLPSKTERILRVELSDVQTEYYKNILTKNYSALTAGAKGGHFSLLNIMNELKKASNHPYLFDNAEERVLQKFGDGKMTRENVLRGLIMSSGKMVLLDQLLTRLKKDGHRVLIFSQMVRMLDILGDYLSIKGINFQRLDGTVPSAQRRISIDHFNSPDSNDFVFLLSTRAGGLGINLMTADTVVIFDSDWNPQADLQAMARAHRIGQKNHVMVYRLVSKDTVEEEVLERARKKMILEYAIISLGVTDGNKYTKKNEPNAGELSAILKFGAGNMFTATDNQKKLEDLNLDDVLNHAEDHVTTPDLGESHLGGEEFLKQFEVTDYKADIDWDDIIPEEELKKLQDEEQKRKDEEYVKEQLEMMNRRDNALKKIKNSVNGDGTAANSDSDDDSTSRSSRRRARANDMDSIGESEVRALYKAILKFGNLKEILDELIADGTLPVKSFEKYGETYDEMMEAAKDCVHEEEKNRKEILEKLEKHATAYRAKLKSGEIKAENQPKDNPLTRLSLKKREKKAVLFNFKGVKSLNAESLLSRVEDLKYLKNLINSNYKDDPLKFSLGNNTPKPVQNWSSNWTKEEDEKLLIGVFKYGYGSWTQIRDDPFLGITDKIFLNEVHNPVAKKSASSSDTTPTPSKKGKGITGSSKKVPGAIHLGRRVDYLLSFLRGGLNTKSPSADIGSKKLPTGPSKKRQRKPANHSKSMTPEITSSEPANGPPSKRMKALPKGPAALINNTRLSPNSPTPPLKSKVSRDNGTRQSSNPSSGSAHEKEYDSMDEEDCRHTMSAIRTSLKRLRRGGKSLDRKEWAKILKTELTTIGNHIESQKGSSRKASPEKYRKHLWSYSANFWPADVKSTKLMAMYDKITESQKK

Chain of Protein translocase subunit SecA (Escherichia coli (strain K12)) (P10408 whole entry): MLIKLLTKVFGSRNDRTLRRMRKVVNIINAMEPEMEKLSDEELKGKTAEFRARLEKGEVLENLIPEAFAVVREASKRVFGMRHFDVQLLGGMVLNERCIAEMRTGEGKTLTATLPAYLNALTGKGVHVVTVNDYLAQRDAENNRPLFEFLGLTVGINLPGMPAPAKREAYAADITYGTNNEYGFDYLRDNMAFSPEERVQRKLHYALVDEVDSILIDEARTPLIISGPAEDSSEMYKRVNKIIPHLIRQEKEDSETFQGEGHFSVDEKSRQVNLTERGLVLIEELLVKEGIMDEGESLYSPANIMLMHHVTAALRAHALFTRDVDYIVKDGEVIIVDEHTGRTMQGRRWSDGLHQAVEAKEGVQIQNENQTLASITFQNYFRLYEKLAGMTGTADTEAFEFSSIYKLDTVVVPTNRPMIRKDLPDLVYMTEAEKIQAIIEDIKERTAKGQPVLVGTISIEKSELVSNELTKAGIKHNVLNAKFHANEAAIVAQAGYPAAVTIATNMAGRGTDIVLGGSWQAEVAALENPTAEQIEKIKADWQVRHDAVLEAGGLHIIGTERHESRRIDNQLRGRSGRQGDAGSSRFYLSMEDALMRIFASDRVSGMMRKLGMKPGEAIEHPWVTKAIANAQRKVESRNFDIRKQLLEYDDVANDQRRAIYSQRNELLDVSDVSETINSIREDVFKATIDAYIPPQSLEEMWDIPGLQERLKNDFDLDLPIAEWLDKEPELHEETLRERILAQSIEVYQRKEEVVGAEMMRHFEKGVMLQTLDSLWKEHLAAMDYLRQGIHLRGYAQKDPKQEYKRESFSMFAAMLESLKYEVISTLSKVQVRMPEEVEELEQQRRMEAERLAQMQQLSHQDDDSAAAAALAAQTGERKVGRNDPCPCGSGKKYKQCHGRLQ

| SMILES | Percent Effect [1] [%] | Percent Effect [2] [%] | Percent Effect [3] [%] | Percent Effect (Trypanosoma cruzi) [%] | Percent Effect [4] [%] | Percent Effect [5] [%] | Percent Effect (Homo sapiens) [%] | Percent Effect [6] [%] | Percent Effect [7] [%] | Percent Effect [8] [%] |
| --- | --- | --- | --- | --- | --- | --- | --- | --- | --- | --- |
| Cc1cc(C(=O)NCc2ccnc(N3CCN(C)CC3)c2)c(C)s1 | -2.97 | -28.2 | -3.6 | -0.657 | 3.69 | 3.67 | -0.506 | 8.13 | 20.5 | -3.48 |
| CS(=O)(=O)N1CCC2(CC1)CC(CC(=O)NC1CC1)c1ccccc12 (stereo not given) | -4.87 | 9.09 | 1.58 | 2.04 | -3.24 | 15.4 | -6.07 | 4.74 | 10.3 | 0.815 |
| Cc1nc([C@@H]2C[C@@H]3CCN(C(=O)Cc4ccsc4)C[C@H]3O2)no1 | -3.1 | -1.3 | -5.06 | -3.21 | -1.62 | 10.5 | -23.3 | -1.58 | 0 | -2.29 |
| CCn1cc(NC(=O)CCc2ccc3c(c2)OCCCO3)cn1 | -5.48 | 15.6 | 6.08 | 4.85 | -6.35 | 2.28 | 0.692 | 6.86 | 23.5 | -12.8 |
| CNC(=O)C1CCC(NC(=O)N(C)Cc2c(C)noc2C)CC1 (stereo not given) | -5.49 | 10.3 | -15.1 | 11 | -3.28 | 1.96 | 2.07 | 6.22 | 18.1 | 96.3 |
| CN(C)S(=O)(=O)N1CC[C@]2(C[C@H](Oc3cccnc3)CO2)C1 | -2.88 | 14.3 | -1.9 | 1.66 | 8.91 | 23.7 | 1.15 | 11.1 | 15.4 | -4.29 |
| CCOc1ccccc1C(=O)N1CCCC1c1ncc2c(n1)CCNC2 (stereo not given) | -5.15 | 4 | -1.2 | -5.72 | -4.42 | 7.06 | 10.5 | -6.35 | -2.5 | -31.8 |
| CNc1cncc(C2CCCN2C(=O)c2ccc3oc(C)cc3c2)n1 (stereo not given) | -2.25 | 12 | -1.38 | 3.35 | -1.33 | 16.6 | -2.62 | 3.17 | 7.5 | -26.1 |
| CSc1ccccc1C(C(=O)O)N1CCN(Cc2ccccn2)CC1 (stereo not given) | -6 | 13.5 | 6.14 | 9.21 | 60.5 | 10.8 | 14.2 | 6.92 | 19.5 | 0.128 |
| CCc1noc(C(C)N2CCN(Cc3nnc(C4CC4)o3)CC2)n1 (stereo not given) | -3.4 | 2.67 | -2.35 | 0.402 | -1.77 | -3.31 | -5.04 | 0.526 | 0 | -5.5 |
| CN(C)c1cc(C(=O)N2CCN(c3cnccn3)CC2)ccn1 | -1.53 | 10.3 | 0.94 | 3.1 | 2.46 | 3.16 | 3.38 | 5.26 | 10.8 | -7.53 |
| COCc1nc(CNC2CCSCC2)no1 | -6.18 | 2.7 | 1.55 | 3.98 | 1.75 | 7.36 | -12.7 | 3.72 | 9.76 | -0.943 |
| NC(=O)c1cc(C2CCCN(CCOCC(F)(F)F)C2)n[nH]1 (stereo not given) | -3.84 | 2.56 | -22.8 | 9.3 | -5.33 | 8.45 | -4.53 | 2.39 | 10.8 | 26.2 |
| CC(C)(C)C(=O)N1C[C@H](c2ccsc2)[C@H]2CN(Cc3cccs3)CC[C@H]21 | -0.241 | 17.3 | -5.01 | 2.37 | 2.65 | 17.1 | 56.8 | 2.12 | 17.5 | -22 |
| CC(NC(=O)c1cc(Br)c2c(c1)OCCO2)C(N)=O (stereo not given) | -7.52 | 18.7 | 6.37 | 5.82 | -3.55 | 17.9 | 0.842 | 2.63 | 10.3 | 77.7 |
| COc1ccc(F)cc1CN1CCCC(c2cc(C(N)=O)[nH]n2)C1 (stereo not given) | -3.96 | 5.33 | 5.92 | 1.81 | -2.22 | 1.61 | 8.51 | 3.68 | 5.13 | -9.49 |
| Cc1ccc(OC2(C(=O)O)CCN(C(=O)c3ccc(F)cc3)CC2)cn1 | -6.12 | -2.7 | 27.8 | 9.41 | -1.05 | 1.88 | -18.1 | 2.66 | 7.32 | -1.29 |
| CCCc1cc(C(=O)N2CCCC2c2cccnc2)[nH]n1 (stereo not given) | -2.28 | 13.5 | 7.33 | 2.81 | 4.54 | 17.1 | 10.1 | 4.79 | 14.6 | -3.7 |
| CCC1c2ccsc2CCN1C(=O)NCc1ccccn1 (stereo not given) | -3.49 | 20.5 | -10.3 | 4.6 | 4.1 | 10.2 | 10.8 | 5.26 | 22.9 | -7.76 |
| CCc1[nH]ncc1C(=O)N1CCCC(n2cccn2)C1 (stereo not given) | -3.15 | 13.3 | 7.05 | -2.21 | 4.88 | 7.38 | -9.13 | 4.74 | 15.4 | -7.04 |
| CN1CCOC(CNC(=O)CCCOc2ccccc2F)C1 (stereo not given) | -2.16 | 12.8 | 3.45 | 1.6 | 2.87 | 18.5 | 18.2 | 10.1 | 22.9 | -4.86 |
| Cc1ccc(OCCC(=O)N2CCN(c3cnccn3)CC2)cc1C | 1.26 | 13 | -2.1 | -5.78 | 3.48 | 14.9 | 16.1 | 6.86 | 18.8 | -6.5 |
| Cc1ccc(-c2nc(CN3CCCC3Cn3cc(C)cn3)no2)cc1 (stereo not given) | -2.04 | 5.33 | 2.03 | 4.02 | -8.43 | 22.6 | 12.1 | 1.58 | 10.3 | -12 |
